This note sets out measurements from ChEMBL document CHEMBL1961873, “Compounds: GSK PKIS; Assays: Nanosyn kinase panel” (2012).

For orientation: inhibition means the relative decrease from the control value, in per cent.

In test [1] the target is Tyrosine-protein kinase SYK (Homo sapiens) (UniProt P43405). Particulars: at 1 µM.
The target of test [2] is T1, Tyrosine-protein kinase Tec (Homo sapiens) (UniProt P42680).
T1 sequence (whole entry): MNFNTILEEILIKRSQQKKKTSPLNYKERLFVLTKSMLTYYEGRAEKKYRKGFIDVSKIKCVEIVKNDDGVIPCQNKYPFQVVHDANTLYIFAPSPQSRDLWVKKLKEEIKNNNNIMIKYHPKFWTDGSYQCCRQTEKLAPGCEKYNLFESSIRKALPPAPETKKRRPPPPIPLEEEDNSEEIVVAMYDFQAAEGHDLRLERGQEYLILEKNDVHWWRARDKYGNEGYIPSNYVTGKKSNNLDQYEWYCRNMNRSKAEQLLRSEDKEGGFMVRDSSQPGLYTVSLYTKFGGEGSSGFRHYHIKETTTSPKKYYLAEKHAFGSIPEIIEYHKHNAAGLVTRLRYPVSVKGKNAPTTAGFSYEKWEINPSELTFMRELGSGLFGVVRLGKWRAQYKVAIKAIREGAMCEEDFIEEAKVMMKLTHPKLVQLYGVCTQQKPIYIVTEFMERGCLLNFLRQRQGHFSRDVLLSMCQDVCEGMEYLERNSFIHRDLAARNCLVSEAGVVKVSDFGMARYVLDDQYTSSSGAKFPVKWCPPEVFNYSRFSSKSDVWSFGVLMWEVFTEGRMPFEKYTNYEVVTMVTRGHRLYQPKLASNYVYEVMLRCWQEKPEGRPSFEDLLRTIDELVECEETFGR
As to conditions: at 0.1 µM.

Test [3] concerns the target T1, Tyrosine-protein kinase Tec (Homo sapiens). As to conditions: at 1 µM.
For test [4], the target named is Angiopoietin-1 receptor (Homo sapiens) (UniProt Q02763). Particulars: at 0.1 µM.
The target is the same in test [5]. As to conditions: at 1 µM.
The target in test [6] is T2, Non-receptor tyrosine-protein kinase TNK1 (Homo sapiens) (UniProt Q13470).
T2 sequence (whole entry): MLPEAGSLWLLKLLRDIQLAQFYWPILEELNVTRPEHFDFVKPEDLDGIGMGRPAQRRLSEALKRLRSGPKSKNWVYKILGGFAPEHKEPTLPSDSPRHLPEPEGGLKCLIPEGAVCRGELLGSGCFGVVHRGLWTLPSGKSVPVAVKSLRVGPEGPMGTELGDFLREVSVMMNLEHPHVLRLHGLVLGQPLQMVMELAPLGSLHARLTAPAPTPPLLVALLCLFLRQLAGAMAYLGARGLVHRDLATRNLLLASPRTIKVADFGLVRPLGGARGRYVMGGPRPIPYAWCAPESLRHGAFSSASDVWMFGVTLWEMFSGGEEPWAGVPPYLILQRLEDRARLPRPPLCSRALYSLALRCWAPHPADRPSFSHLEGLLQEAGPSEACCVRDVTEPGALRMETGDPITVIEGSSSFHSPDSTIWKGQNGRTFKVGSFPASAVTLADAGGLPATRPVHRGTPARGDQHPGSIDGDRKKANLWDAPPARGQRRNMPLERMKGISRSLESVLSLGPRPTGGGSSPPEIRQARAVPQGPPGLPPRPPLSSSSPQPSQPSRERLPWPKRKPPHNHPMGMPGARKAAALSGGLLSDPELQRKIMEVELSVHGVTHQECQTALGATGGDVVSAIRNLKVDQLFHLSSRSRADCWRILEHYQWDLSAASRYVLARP
As to conditions: at 0.1 µM.

Test [7] concerns the target T2, Non-receptor tyrosine-protein kinase TNK1 (Homo sapiens). As to conditions: at 1 µM.
The target of test [8] is Activated CDC42 kinase 1 (Homo sapiens) (UniProt Q07912). Particulars: at 0.1 µM.
For test [9] the target is unchanged. As to conditions: at 1 µM.
Test [10] has as its target High affinity nerve growth factor receptor (Homo sapiens) (UniProt P04629). Particulars: at 0.1 µM.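 Further: each value is a mean of replicate percent inhibition readings against TRKA kinase.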

Sequence of Activated CDC42 kinase 1 (Homo sapiens) (Q07912 whole entry, looked up): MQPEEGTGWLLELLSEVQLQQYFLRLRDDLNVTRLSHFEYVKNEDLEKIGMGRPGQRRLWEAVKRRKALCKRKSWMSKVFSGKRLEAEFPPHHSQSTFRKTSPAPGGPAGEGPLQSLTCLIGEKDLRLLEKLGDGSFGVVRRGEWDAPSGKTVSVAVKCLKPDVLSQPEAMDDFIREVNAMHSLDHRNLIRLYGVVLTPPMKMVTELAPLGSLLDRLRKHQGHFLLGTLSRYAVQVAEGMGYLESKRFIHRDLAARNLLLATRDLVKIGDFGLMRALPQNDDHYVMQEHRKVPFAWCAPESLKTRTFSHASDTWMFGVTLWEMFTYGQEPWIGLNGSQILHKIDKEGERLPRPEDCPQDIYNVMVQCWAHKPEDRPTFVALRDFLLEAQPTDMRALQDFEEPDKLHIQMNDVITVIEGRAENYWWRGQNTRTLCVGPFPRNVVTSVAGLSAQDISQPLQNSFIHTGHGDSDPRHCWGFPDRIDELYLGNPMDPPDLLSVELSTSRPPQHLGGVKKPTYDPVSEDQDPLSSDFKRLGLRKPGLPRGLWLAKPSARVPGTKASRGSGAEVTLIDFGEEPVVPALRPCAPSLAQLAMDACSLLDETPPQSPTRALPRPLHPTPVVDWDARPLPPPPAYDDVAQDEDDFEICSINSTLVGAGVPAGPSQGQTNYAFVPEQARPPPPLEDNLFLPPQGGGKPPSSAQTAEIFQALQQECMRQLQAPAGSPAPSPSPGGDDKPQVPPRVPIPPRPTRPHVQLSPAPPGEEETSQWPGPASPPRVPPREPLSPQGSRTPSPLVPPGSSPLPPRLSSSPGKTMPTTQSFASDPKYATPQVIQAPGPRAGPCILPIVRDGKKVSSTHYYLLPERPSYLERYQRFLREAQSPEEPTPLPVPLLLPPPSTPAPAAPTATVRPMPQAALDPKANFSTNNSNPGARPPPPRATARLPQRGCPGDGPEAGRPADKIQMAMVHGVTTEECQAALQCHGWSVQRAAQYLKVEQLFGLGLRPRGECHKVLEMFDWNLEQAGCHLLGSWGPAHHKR
Sequence of Angiopoietin-1 receptor (Homo sapiens) (Q02763 whole entry): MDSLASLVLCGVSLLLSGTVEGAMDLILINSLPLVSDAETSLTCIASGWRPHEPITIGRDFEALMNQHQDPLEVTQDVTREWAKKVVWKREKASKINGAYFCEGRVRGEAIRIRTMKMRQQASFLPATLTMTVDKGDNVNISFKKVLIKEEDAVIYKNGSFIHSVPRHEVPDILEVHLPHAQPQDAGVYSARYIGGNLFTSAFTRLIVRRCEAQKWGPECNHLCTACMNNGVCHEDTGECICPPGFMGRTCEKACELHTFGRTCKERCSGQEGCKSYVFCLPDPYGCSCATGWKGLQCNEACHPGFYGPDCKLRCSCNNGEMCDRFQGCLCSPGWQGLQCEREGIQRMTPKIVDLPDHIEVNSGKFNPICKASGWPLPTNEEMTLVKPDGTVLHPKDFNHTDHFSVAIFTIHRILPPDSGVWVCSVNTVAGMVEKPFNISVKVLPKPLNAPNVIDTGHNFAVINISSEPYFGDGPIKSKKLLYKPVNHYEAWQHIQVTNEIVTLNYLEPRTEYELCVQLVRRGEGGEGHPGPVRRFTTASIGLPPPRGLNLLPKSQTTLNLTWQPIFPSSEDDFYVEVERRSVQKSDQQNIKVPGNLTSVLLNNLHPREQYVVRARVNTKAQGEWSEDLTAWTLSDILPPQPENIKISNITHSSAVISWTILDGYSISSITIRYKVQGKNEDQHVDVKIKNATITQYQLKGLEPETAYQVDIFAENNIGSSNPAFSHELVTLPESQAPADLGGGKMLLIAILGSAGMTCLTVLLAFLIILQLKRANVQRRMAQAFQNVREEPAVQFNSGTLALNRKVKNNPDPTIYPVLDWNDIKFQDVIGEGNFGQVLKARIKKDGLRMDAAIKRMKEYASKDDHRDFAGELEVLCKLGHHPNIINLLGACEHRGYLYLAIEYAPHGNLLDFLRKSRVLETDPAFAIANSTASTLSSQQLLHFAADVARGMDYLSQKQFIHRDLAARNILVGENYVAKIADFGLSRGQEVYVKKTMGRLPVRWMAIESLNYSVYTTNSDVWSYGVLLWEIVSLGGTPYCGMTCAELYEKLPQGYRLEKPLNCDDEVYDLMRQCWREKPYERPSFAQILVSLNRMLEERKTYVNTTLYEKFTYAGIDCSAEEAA
Sequence of High affinity nerve growth factor receptor (Homo sapiens) (P04629 33-796 limits assumed): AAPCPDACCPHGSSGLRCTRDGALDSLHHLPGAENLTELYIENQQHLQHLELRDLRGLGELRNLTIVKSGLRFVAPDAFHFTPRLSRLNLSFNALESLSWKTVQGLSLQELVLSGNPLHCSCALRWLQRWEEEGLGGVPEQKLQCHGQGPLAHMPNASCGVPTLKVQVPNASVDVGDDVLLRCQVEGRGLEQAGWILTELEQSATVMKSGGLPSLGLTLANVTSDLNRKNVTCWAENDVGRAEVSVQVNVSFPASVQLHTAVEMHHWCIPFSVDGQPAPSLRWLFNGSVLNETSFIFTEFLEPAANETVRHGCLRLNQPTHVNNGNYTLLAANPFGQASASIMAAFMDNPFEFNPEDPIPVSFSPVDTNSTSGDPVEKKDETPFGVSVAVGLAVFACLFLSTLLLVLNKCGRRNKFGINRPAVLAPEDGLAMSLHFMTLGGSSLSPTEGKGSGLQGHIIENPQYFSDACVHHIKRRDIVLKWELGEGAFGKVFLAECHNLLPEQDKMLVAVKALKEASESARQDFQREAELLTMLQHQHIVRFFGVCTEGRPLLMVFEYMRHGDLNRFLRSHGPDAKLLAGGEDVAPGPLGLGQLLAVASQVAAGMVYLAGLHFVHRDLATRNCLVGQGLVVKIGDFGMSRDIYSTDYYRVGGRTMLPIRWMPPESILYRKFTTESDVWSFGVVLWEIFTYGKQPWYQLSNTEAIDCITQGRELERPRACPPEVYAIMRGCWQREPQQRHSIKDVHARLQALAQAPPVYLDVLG

Take `COc1ccc(-c2nn3ncccc3c2-c2ccnc(Nc3ccc4c(c3)OCCO4)n2)cc1`: the inhibition in test [1] was -0.41%; in test [2], 1.33%; in [3], 11.9%; in [4], 8.07%; in [5] it was 45.9%; in test [6] it was 6.95%. Also, the inhibition was 51.1% in [7], -0.12% in test [8], 3.47% in test [9] and 0.04% in [10].

As for `c1ccc(COc2ccc(Nc3ncnc4ccc(-c5ccco5)cc34)cc2)cc1`, the inhibition is -0.46% in [1]; 1.31% in [2]; 3.25% in test [3]; 2.64% in test [4]; 3.4% in [5]; 1.53% in test [6]. The inhibition in test [7] is 5.09%; in [8], -0.27%; in test [9], 0.03%; in test [10], -2.34%.

For `Cc1ccc2c(-c3ccnc(Nc4ccccc4)n3)c(-c3ccc(F)cc3)nn2n1`, the inhibition in test [1] is -4.62%; in test [2], 10.6%; in [3] it was 38.1%; in [4], 3.44%; in test [5], 17.5%; in [6], 3.52%. The inhibition is 14.2% in test [7], 1.74% in [8], 7.9% in [9] and 9% in [10].

On to `CCn1c(-c2nonc2N)nc2ccccc21`, for which the inhibition was 0.1% in test [1]; 3.65% in test [2]; 7.35% in test [3]; 0.56% in test [4]; -0.01% in test [5]; 2.77% in test [6]. In addition, the inhibition is 4.19% in [7], 1.12% in test [8], 2.47% in [9] and 3.39% in test [10].

With `COc1ccc(-c2oc3ncnc(N)c3c2-c2ccc(NC(=O)Nc3cc(C(F)(F)F)ccc3F)cc2)cc1`, the inhibition in [1] is -8.92%; in test [2], 5.43%; in [3], 14%; in test [4], 79.3%; in test [5], 86.1%; in test [6] it was 21%. Moreover, the inhibition in test [7] came out at 85.3%; in [8], 4.09%; in test [9], 9.81%; in test [10], 71.1%.

For `CCN(CC)S(=O)(=O)c1ccc(OC)c(Nc2ncc(-c3ccccc3)o2)c1`, the inhibition in test [1] is -0.04%; in [2] it was 2.99%; in test [3], 11.9%; in test [4], 4.38%; in [5], 14%; in test [6] it was 15.6%. Also, the inhibition is 72.1% in test [7], -0.01% in test [8], 1.62% in test [9] and 4.25% in test [10].

On to `COc1cccc(-n2ncc3c(N/N=C/c4ccc(F)cc4)ncnc32)c1`, for which the inhibition in test [1] is -3.59%; in [2], 5%; in test [3], 9.02%; in test [4], 2.18%; in test [5], 5.99%; in test [6], 5.45%. Besides, the inhibition in test [7] is 12.4%; in test [8], 1.52%; in test [9] it was 3.5%; in test [10], 4.72%.

As to `CCN1CCC(CC(=O)Nc2n[nH]c3nnc(-c4cccc(F)c4F)cc23)CC1`, the inhibition was -2.27% in [1]; 0.83% in test [2]; 2.99% in test [3]; 1.5% in test [4]; 10.3% in [5]; 1.03% in [6]. Moreover, the inhibition in [7] was 4.94%; in test [8], 0.46%; in [9], 1.64%; in [10], -1.1%.

Regarding `CC(C)COC(=O)c1ccc2c(c1)/C(=C/Nc1ccc(S(N)(=O)=O)cc1)C(=O)N2`, the inhibition is -2.67% in test [1]; 0.3% in test [2]; 6.56% in test [3]; 0.75% in test [4]; 7.91% in test [5]; -3.82% in test [6]. The inhibition in test [7] was 5.07%; in test [8], -0.91%; in test [9], 0.01%; in test [10], 2.03%.

For `CN1CCC(n2cnc(-c3ccc(F)cc3)c2-c2ccnc(N)n2)CC1`, the inhibition was -1.2% in [1]; 3.52% in test [2]; 5.01% in [3]; 3.13% in [4]; 2.56% in [5]; 1.5% in test [6]. Moreover, the inhibition in [7] is 8.96%; in [8] it was 0.57%; in test [9], 1.23%; in test [10], 0.03%.

With `CCn1cc(-c2ccnc3[nH]ccc23)c(-c2cccc(NC(=O)Nc3ccc(OCc4ccccc4)cc3)c2)n1`, the inhibition in test [1] is -2.75%; in test [2], -0.28%; in [3], 0.98%; in [4], -0.17%; in [5], 6.2%; in test [6], 1.05%. In addition, the inhibition in test [7] is 11.2%; in test [8], -0.68%; in test [9], 2.63%; in [10], -1.48%.

For `Cc1cccc(Nc2ncc(-c3ccccc3)o2)c1`, the inhibition in test [1] stood at 2.98%; in [2] it was 6.33%; in [3], 4.84%; in [4] it was 5.06%; in [5] it was 4.9%; in test [6], 1.78%. Further, the inhibition in test [7] came to 4.17%; in test [8] it was 1.1%; in test [9], 3.4%; in [10], 0.19%.

As for `Cc1cccc2c1NC(=O)/C2=N\Nc1ccc(S(N)(=O)=O)cc1`, the inhibition was -1.74% in [1]; 5.22% in test [2]; 7.22% in test [3]; 1.65% in test [4]; 1.24% in test [5]; 2.15% in [6]. For the same compound, the inhibition in [7] is 5.82%; in test [8], 1.06%; in test [9] it was 1.59%; in test [10], 4.96%.

As for `CC(=O)NCc1cccc(C#Cc2cncnc2Nc2ccc(OCc3cccc(F)c3)c(Cl)c2)c1`, the inhibition is 2.55% in test [1]; 0.58% in [2]; 0.89% in test [3]; 0.95% in test [4]; 4.38% in test [5]; -1.56% in test [6]. In addition, the inhibition is -1.3% in [7], -0.45% in [8], -0.03% in [9] and 1.25% in test [10].

Take `N#Cc1c(NC(=O)CN2CCOCC2)sc2c1CCCC2`: the inhibition is -1.53% in [1]; 3.74% in test [2]; 7.22% in test [3]; 2.61% in test [4]; 4.26% in [5]; 3.32% in test [6]. The inhibition in test [7] stood at 8.64%; in test [8], 1.58%; in test [9], 3.21%; in test [10], 3.46%.

Consider `COc1ccc2[nH]c3c4[nH]c5ccc(OC)cc5c4c4c(c3c2c1)C(=O)NC4=O`, for which the inhibition in [1] worked out at 10.5%; in test [2], 6.89%; in [3] it was 31%; in [4], 1.36%; in test [5] it was 5%; in [6], 63.6%. In addition, the inhibition in [7] amounted to 89%; in [8], 5.57%; in [9], 16%; in test [10] it was 3.47%.
